Results filed as inconclusive are left out. Activity calls are given as the source filed them. Rule for the calls: active = hit-call score of the fitted dose curve at least 0.9, where 1 is the maximum; inconclusive = response in the unintended direction; inactive = score below 0.9.
These compounds were tested against human RAR-related Orphan Receptor gamma (RORg), RORC (gene 6097) (UniProt P51449) (assay: ATG_RORg_TRANS: Attagene TRANS-FACTORIAL HepG2 Assay for human RAR-related Orphan Receptor gamma (RORg) (AID 2283011);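 for AC50: potency for induction of reporter transcripts above DMSO so activators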).
human RAR-related Orphan Receptor gamma (RORg), RORC (gene 6097), sequence (P51449 whole entry, looked up): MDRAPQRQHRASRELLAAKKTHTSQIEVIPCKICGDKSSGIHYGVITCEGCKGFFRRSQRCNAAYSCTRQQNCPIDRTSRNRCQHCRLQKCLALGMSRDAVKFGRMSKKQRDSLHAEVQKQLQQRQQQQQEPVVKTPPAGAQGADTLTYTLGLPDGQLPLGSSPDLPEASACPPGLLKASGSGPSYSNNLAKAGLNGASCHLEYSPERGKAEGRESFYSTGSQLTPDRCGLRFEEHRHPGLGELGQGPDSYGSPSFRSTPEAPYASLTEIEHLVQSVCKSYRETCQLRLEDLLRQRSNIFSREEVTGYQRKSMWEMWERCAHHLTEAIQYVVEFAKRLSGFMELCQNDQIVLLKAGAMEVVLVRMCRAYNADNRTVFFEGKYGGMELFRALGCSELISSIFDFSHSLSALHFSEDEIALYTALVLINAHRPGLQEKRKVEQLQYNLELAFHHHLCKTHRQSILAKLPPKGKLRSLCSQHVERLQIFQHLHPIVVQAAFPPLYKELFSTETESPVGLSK
Protocol: ATG_TRANS is a cell-based, multiplexed-readout assay that uses HepG2, a human liver cell line, with measurements taken at 24 hours after chemical dosing in a 24-well plate.ATG_RORg_TRANS is one of 30 assay component(s) measured or calculated from the ATG_TRANS assay. It is designed to make measurements of mRNA induction, a form of inducible reporter, as detected with fluorescence intensity signals by Reverse transcription polymerase chain reaction (RT-PCR) and Capillary electrophoresis technology.Data from the assay component ATG_RORg_TRANS was analyzed into 1 assay endpoint. This assay endpoint, ATG_RORg_TRANS, was analyzed in the positive analysis fitting direction relative to DMSO as the negative control and baseline of activity. Using a type of inducible reporter, measures of mRNA for gain-of-signal activity can be used to understand the reporter gene at the transcription factor-level as they relate to the gene RORC. Furthermore, this assay endpoint can be referred to as a primary readout, because this assay has produced multiple assay endpoints where this one serves a reporter gene function. To generalize the intended target to other relatable targets, this assay endpoint is annotated to the nuclear receptor intended target family, where the subfamily is orphan.
Human liver HepG2 cells are transiently transfected with multiple reporter transcription units (MRTUs) in 6-well plates using FuGene 6 reagent (Roche; 3 ml FuGene/1 mg DNA). The MRTU constructs are regulated by a cis-regulating element (promoter). […] A major difference between the CIS and TRANS system is that in CIS activities of endogenous TFs are measured, whereas the TRANS assay evaluates changes in activities of exogenous, chimeric NR-Gal4 proteins. […] At the end of 24 hour incubation, total RNA was isolated using TriZol reagent (Invitrogen). The isolated RNA is then reverse-transcribed using oligo(dT) primer and Mo-MLV reverse transcriptase (Invitrogen) with DNAse I (Ambion) treatment for 30 min. The one-tenth of the produced cDNA was amplified by PCR using Taq DNA polymerase (Invitrogen) and two reporter sequence-specific primers. The PCR products were fluorescently labeled by primer extension with 6-arboxyfluorescein (6-FAM) 5'-labeled reporter sequence-specific primer (2 min at 95 C, 20 s at 68 C and 10 min at 72 C) and these products were digested with 5U of HpaI (New England Biolabs) for 2h at 37 C. The fragments were purified using Qiaquick PCR columns (Qiagen), analyzed on an ABI 3130xL genetic analyzer (Applied Biosystems) with peak positions identified by using a set of X-rhodamine (ROX)-labeled MapMarker1000 molecular weight standards (BioVentures). The raw capillary electrophoresis data was processed using Attagraph software (Attagene).
With `O=CC=O` the outcome was “inactive”. For `COc1cc(OC)nc(NC(=O)NS(=O)(=O)c2ncccc2C(=O)N(C)C)n1`, the outcome was “inactive”. With `O=C(c1ccccc1)C(Cl)Cl` the outcome was “inactive”. For `CC1CN1P(=O)(N1CC1C)N1CC1C` (stereo not given), the outcome was “inactive”. With `CC(=O)C(Cl)C(=O)N(C)C` (stereo not given) the outcome was “inactive”. `CCC(C)c1cccc(C(C)CC)c1O` (stereo not given) was tested, and the outcome was “inactive”. With `CCOP(OCC)OCC` the outcome was “inactive”. In the case of `O=C(Cl)c1ccc(Cl)cc1`, the outcome is reported as “inactive”. In the case of `Nc1ncc([N+](=O)[O-])s1`, the outcome is reported as “inactive”. For `CC12CC1(C)C(=O)N(c1cc(Cl)cc(Cl)c1)C2=O` (stereo not given), the outcome was “inactive”. `CCCCCCCCSC(=O)Oc1cc(Cl)nnc1-c1ccccc1` was tested, and the outcome was “inactive”. For `Cc1ccccc1N`, the outcome was “inactive”. In the case of `O=C1C(Cl)=C(Cl)C(=O)c2ccccc21`, the outcome is reported as “inactive”. `CCOP(=S)(OCC)SCSP(=S)(OCC)OCC` was tested, and the outcome was “inactive”. `COP(=O)(OC)OC` was tested, and the outcome was “inactive”. For `CN(CCCC(=O)c1cccnc1)N=O`, the outcome was “inactive”. For `COc1ccc(C=O)cc1`, the outcome was “inactive”. `CCCCC(CC)CO[N+](=O)[O-]` (stereo not given) was tested, and the outcome was “inactive”. With `COc1ccc(C=O)cc1OC` the outcome was “inactive”. In the case of `Nc1ccc(Cl)cc1C(=O)c1ccccc1`, the outcome is reported as “inactive”. For `O=C(O)C(F)(F)C(F)(F)C(F)(F)C(F)(F)C(F)(F)C(F)(F)F`, the outcome was “inactive”. `COS(=O)(=O)c1ccc(C)cc1` was tested, and the outcome was “inactive”. For `CCc1ccccc1C`, the outcome was “inactive”. In the case of `O=P(O)(O)CN(CP(=O)(O)O)CP(=O)(O)O`, the outcome is reported as “inactive”. With `ClCCBr` the outcome was “inactive”. With `C=CC(=O)OCCCCCC(C)C` the outcome was “inactive”. For `O=C(CCl)CCl`, the AC50 was 60.1 µM (active). In the case of `ClCC(Cl)CCl`, the outcome is reported as “inactive”. For `O=C1CCCN1`, the outcome was “inactive”. `O=C(O)C(Cl)(Cl)Cl` was tested, and the outcome was “inactive”. `CC(C)(C)c1cc(O)ccc1O` was tested, and the outcome was “inactive”. `COP(=S)(OC)Oc1ccc(Sc2ccc(OP(=S)(OC)OC)cc2)cc1` was tested, and the outcome was “inactive”. With `COc1cc2c(cc1OC)[C@@]13CCN4CC5=CCO[C@H]6CC(=O)N2[C@H]1[C@H]6[C@H]5C[C@H]43` the outcome was “inactive”. `CCC1(c2ccc(N)cc2)CCC(=O)NC1=O` (stereo not given) was tested, and the outcome was “inactive”. For `O=C(NCO)NCO`, the outcome was “inactive”. With `O=C(O)C(F)(F)C(F)(F)C(F)(F)C(F)(F)C(F)(F)C(F)(F)C(F)(F)C(F)(F)C(F)(F)C(F)(F)F` the outcome was “inactive”. `CC(C)(c1ccc(OCC2CO2)cc1)c1ccc(OCC2CO2)cc1` (stereo not given) was tested, and the outcome was “inactive”. For `CC(=[OH+])/C=C(/C)[O-].CC(=[OH+])/C=C(/C)[O-].CC(=[OH+])/C=C(/C)[O-].[Al]`, the outcome was “inactive”. With `O=C(Nc1ccc2[nH]ccc2c1)c1cc2cc(F)ccc2n1Cc1cccc(F)c1` the outcome was “inactive”. For `N#CCCO`, the outcome was “inactive”.
